The source of these data is ChEMBL document CHEMBL3433997, “St. Jude Leishmania screening dataset” (2016).

Common to all, as to format: functional
Assay [1] has as its target Solute carrier family 2, facilitated glucose transporter member 1 (Homo sapiens) (UniProt P11166). Nature of the assay: ST_JUDE_LEISH: Cytotoxicity at 2uM final concentration against transgenic Leishmania Mexicana promastigotes LmGLUT1 that are glucose transport deficient and complemented with the human glucose transporter GLUT1. Activity is measured by DNA content using SYBR green in vitro.

Assay [2] concerns the target Hexose transporter 1 (Plasmodium falciparum) (UniProt O97467). Nature of the assay: ST_JUDE_LEISH: Cytotoxicity at 2uM final concentration against transgenic Leishmania Mexicana promastigotes LmPfHT that are glucose transport deficient and complemented with the Plasmodium falciparum hexose transporter. Activity is measured by DNA content using SYBR green in vitro.
For assay [3], the target named is Glucose transporter (Leishmania mexicana) (UniProt O61059). The experiment in a line: ST_JUDE_LEISH: Cytotoxicity at 2uM final concentration against transgenic Leishmania Mexicana promastigotes LmGT2 that are glucose transport deficient and complemented with the L. Mexicana glucose transporter 2. Activity is measured by DNA content using SYBR green in vitro.

Chain of Solute carrier family 2, facilitated glucose transporter member 1 (Homo sapiens) (P11166 whole entry): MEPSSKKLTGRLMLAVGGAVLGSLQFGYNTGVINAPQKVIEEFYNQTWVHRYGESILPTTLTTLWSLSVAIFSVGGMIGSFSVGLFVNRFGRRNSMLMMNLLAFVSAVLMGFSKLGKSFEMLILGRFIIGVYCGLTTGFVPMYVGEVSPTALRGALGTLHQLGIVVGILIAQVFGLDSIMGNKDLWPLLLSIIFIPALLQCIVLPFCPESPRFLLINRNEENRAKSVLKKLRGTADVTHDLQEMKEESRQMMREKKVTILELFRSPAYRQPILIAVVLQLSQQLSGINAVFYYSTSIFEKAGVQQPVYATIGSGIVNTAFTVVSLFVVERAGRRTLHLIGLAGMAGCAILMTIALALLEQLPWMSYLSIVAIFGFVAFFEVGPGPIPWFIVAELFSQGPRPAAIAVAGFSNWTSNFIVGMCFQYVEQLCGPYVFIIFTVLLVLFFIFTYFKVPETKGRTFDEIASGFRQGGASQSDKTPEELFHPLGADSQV

In the case of `O=C(NC1CCN(c2ccnc3cc(Cl)ccc23)C1)c1cccc(F)c1` (configuration not stated), the inhibition (in general, the relative decrease from the control value, in per cent) in assay [1] was 0.95%; in assay [2], 1.46%; in assay [3], 1.42%.
On to `O=C(/C=C/c1ccc(F)c(Br)c1)NCCCCCN1CCC(c2c[nH]c3ccccc23)CC1`, for which the results for the inhibition in assay [1], in assay [2] and in assay [3] were 1.88%, 0.52% and -1.08%, respectively.
Consider `O=C(Nc1ccc2c(c1)CCC2)N[C@H]1CCN(CCCCCNC(=O)C2CC2c2ccc(Cl)c(Cl)c2)C1` (some centres not stated), for which the values for the inhibition in assay [1], in assay [2] and in assay [3] were -0.7%, 0.43% and -0.01%, respectively.
Turning to `CC(C)(CNCc1ccccc1)c1nc(-c2ccc(Cl)c(O)c2)c(-c2ccncc2)[nH]1`, the inhibition was 4.28% in assay [1], 4.73% in assay [2] and 3.53% in assay [3].
`CCNc1cc(C(=O)N[C@@H](Cc2ccccc2)[C@H](O)CN[C@@H]2CCc3ccccc32)cc(N2CCCCS2(=O)=O)c1`: the inhibition in assay [1] came out at 1.06%; in assay [2], 1.96%; in assay [3], 1.17%.
On to `COc1cccc(NC(=O)Cn2c(C)c(C(=O)C(F)(F)F)c3ccccc32)c1`, for which the inhibition came out at 2.88% in assay [1], 1.7% in assay [2] and 2.26% in assay [3].
The like results for `CN(Cc1ccccc1)C1CCCN(c2cc(NC(=O)c3cccs3)ccn2)C1` (configuration not stated) were, in that order, 0.77%, -0.06% and 0.5%.
Regarding `O=C(CN1CCN(C(C(=O)Nc2cc(C(F)(F)F)ccc2Cl)c2ccccc2)CC1)NC1CC1` (configuration not stated), the inhibition worked out at 0.74% in assay [1], 2.72% in assay [2] and 3.2% in assay [3].
The matching figures for `O=C(Cc1cccnc1)N(Cc1ccc(-c2ccc(CNCc3cccnc3)cn2)cc1)C1CCN(Cc2ccccc2)CC1`: -1.34%, -0.95% and -1.68%.
The like results for `N[C@@H](CCNCc1ccc(-c2cccnc2)cc1)Cc1ccc(F)c(F)c1` were, in that order, 0.43%, 0.41% and 0.4%.
Turning to `COC(=O)c1ccc(-c2ccc(-c3cccnc3)cc2C)cc1`, the inhibition worked out at 91.7% in assay [1], 90.5% in assay [2] and 74.1% in assay [3].
Turning to `Cc1cc(N[C@@H](Cc2ccccc2)C(=O)NC2CCCC2)nc(NCCc2ccc(F)cc2)n1`, the inhibition is 5.06% in assay [1], 5.18% in assay [2] and -0.53% in assay [3].
Regarding `Cc1cccc(Cl)c1S(=O)(=O)N1CCCCC(c2ccc(C(F)(F)F)cc2)=N1`, the inhibition in assay [1] worked out at 4.54%; in assay [2], 4.52%; in assay [3], 3.77%.
In the case of `COc1cc2c(cc1OCCN1CCC(N)CC1)N(C(=O)/C=C/c1ccccc1Cl)CC2`, the inhibition is 11.3% in assay [1], 10.8% in assay [2] and 12.8% in assay [3].
Consider `CCCCCCNC(=N)c1ccc2[nH]c(-c3ccc(O)cc3)nc2c1`, for which the inhibition in assay [1] worked out at 3.58%; in assay [2] it was 4.17%; in assay [3] it was 3.78%.
Regarding `O=C(Nc1ccc(-c2ccccc2)cc1)Nc1cccc(Cn2nc(Cl)c(N3CCNCC3)cc2=O)c1`, the inhibition is 0.77% in assay [1], 2.24% in assay [2] and 4.62% in assay [3].
For `Nc1ncc(-c2cn[nH]c2)cc1-c1nc2cc(Cl)cnc2[nH]1`, the inhibition in assay [1] is 3.35%; in assay [2], 1.4%; in assay [3], 1.93%.
With `CCCCN(CCCC)CCNC(=O)c1cccc(NC(=O)N2CCc3cc(SC)c(C(F)(F)F)cc32)c1`, the inhibition in assay [1] is 3.07%; in assay [2] it was 4.24%; in assay [3], 2.86%.
For `CS(=O)(=O)c1ccc(CCNCc2ccc(-c3ccc(CNC4Cc5ccccc5C4)cc3)nc2)cc1`, the inhibition is -0.55% in assay [1], -0.45% in assay [2] and 2.3% in assay [3].
Consider `CCN1CCC(N(Cc2ccc(-c3ccc(C(F)(F)F)cc3)cc2)C(=O)Cn2c(CCc3cccc(F)c3F)cc(=O)c3ccccc32)C1` (configuration not stated), for which the inhibition is 0.08% in assay [1], 1.38% in assay [2] and -0.49% in assay [3].
Consider `N#Cc1ccc(N2CCN(Cc3cccc(-c4ccc(-c5nc6cc(C(F)(F)F)ccc6[nH]5)s4)c3)CC2)nc1`, for which the inhibition in assay [1] worked out at 0.46%; in assay [2], 1.1%; in assay [3], 0.57%.
On to `O=C(Cc1c[nH]cn1)Nc1cccc(-c2cccc(-c3nc4cc(C(F)(F)F)ccc4[nH]3)c2)c1`, for which the results for the inhibition in assay [1], in assay [2] and in assay [3] were 9.44%, 12.1% and 10.4%, respectively.
Take `CCCCCCCCS(=O)(=O)NCCCC1CCN(CCCCCNC(=O)C=Cc2ccc(Cl)c(Cl)c2)CC1`: the results for the inhibition in assay [1], in assay [2] and in assay [3] were 2.57%, -0.32% and 2.95%, respectively.
For `O=C(NCc1ccc(C(=O)NC2CCCCCC2)cc1)c1ccc(O)c(-c2ccc(Cl)c(Cl)c2)c1`, the inhibition stood at 1.17% in assay [1], 1.13% in assay [2] and 0.44% in assay [3].
Take `COc1ccc(-c2ccc(NC(=O)c3cccc(C#N)c3)cc2)cc1CN1CCN(C)CC1`: the inhibition in assay [1] worked out at 4.33%; in assay [2], 6.51%; in assay [3], 1.6%.
The matching figures for `CN(C)C(=O)CN1CCN(c2ncnc(N3CCc4c([nH]c5ccccc45)[C@@H]3c3ccc4c(c3)CCO4)n2)CC1`: 4.28%, 1.61% and -0.47%.
`O=C(/C=C/c1ccc(Cl)c(Cl)c1)N1CCC(CCN2CCC(c3nc4cc(O)ccc4[nH]3)CC2)CC1`: the inhibition is 1.92% in assay [1], 0.59% in assay [2] and -0.62% in assay [3].
As for `CN(C)CCC1CCN(CCS(=O)(=O)c2cccc(Nc3ccc(-c4cccc(F)c4)cn3)c2)CC1`, the inhibition was -0.27% in assay [1], 3.28% in assay [2] and 3.78% in assay [3].
The like results for `CO/C(=C\C=C\c1cc2cc(Cl)c(Cl)cc2[nH]1)C(=O)NCCCN1CCN(c2cccc(OC)c2)CC1` were, in that order, 8.59%, 8.04% and 9.1%.
In the case of `O=C(/C=C/c1ccc(Cl)c(Cl)c1)NCCCCCN1CCC(C(=O)Nc2cccc(Cl)c2)CC1`, the inhibition amounted to 2.86% in assay [1], 1.97% in assay [2] and 2.09% in assay [3].
Regarding `Cc1noc(C)c1-c1cccc(CNCc2ccc(-c3ccc(-c4nc5cc(F)ccc5[nH]4)s3)cc2)c1`, the figures for the inhibition in assay [1], in assay [2] and in assay [3] were 11.2%, 10.3% and 10.2%, respectively.
The like results for `CC(=O)c1ccc(N2C(=O)C3C(Cc4ccc(OC(C)(C)C)cc4)NC4(C(=O)N(Cc5ccc(C(C)(C)C)cc5)c5ccccc54)C3C2=O)cc1` (configuration not stated) were, in that order, 7.13%, 4.25% and 2.13%.
For the molecule `CN(CCCCCNC(=O)/C=C/c1ccc(Cl)c(Cl)c1)CCCCc1c[nH]c2ccccc12`, the inhibition in assay [1] was 0.57%; in assay [2], 0.62%; in assay [3], 1.11%.
In the case of `O=C(Nc1ccc(CCNCc2ccccc2)cc1)Nc1ccc(OC(F)(F)F)cc1`, the inhibition is -1.69% in assay [1], -0.14% in assay [2] and 0.49% in assay [3].
